Experimental data published in paper PMC11006913.

What follows are sequences tested against HOXB6 (Homo sapiens, UniProt P17509 132-218, K202E) (assay: PBM; 200 nM protein, PBS). Conditions: dsDNA, one strand shown.
Sequence of HOXB6 (Homo sapiens, UniProt P17509 132-218, K202E) (P17509 132-218 K202E): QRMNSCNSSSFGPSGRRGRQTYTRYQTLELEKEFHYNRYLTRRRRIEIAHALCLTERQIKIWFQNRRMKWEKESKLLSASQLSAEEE

Point of comparison: GGCGTGGA, binding signal 9.09 upbm affinity estimate (log intensity, higher = more binding, comparable within an allelic series). Against it:
- CGCACACC — higher, 9.16 upbm affinity estimate (log intensity, higher = more binding, comparable within an allelic series)
- CTGGTCCC — lower, 9.06 upbm affinity estimate (log intensity, higher = more binding, comparable within an allelic series)
- CTCCGAAG — lower, 9.06 upbm affinity estimate (log intensity, higher = more binding, comparable within an allelic series)
- CCGAGCGC — lower, 9.06 upbm affinity estimate (log intensity, higher = more binding, comparable within an allelic series)
- ACCGTTAA — higher, 9.66 upbm affinity estimate (log intensity, higher = more binding, comparable within an allelic series)
- CCACGGAC — lower, 9.01 upbm affinity estimate (log intensity, higher = more binding, comparable within an allelic series)
- CCCCGGTC — lower, 8.98 upbm affinity estimate (log intensity, higher = more binding, comparable within an allelic series)
- GGCAGCAC — higher, 9.12 upbm affinity estimate (log intensity, higher = more binding, comparable within an allelic series)
- CGCAGGAG — higher, 9.14 upbm affinity estimate (log intensity, higher = more binding, comparable within an allelic series)
- TAGAATGA — higher, 9.57 upbm affinity estimate (log intensity, higher = more binding, comparable within an allelic series)
- CCAGCGGA — lower, 9.05 upbm affinity estimate (log intensity, higher = more binding, comparable within an allelic series)
- CATTAGGC — higher, 9.37 upbm affinity estimate (log intensity, higher = more binding, comparable within an allelic series)
- ACTATTCA — higher, 9.59 upbm affinity estimate (log intensity, higher = more binding, comparable within an allelic series)
- AAATCGAC — higher, 9.47 upbm affinity estimate (log intensity, higher = more binding, comparable within an allelic series)
- TCTCATAA — higher, 9.55 upbm affinity estimate (log intensity, higher = more binding, comparable within an allelic series)
- CTGCCTGC — lower, 9.03 upbm affinity estimate (log intensity, higher = more binding, comparable within an allelic series)
- GGCTCGAC — higher, 9.13 upbm affinity estimate (log intensity, higher = more binding, comparable within an allelic series)
- CCAGTCCC — higher, 9.1 upbm affinity estimate (log intensity, higher = more binding, comparable within an allelic series)
- GCGCTCCC — lower, 9.05 upbm affinity estimate (log intensity, higher = more binding, comparable within an allelic series)
- GCTTGCCC — lower, 9.05 upbm affinity estimate (log intensity, higher = more binding, comparable within an allelic series)
- GGGTCCGA — lower, 9.03 upbm affinity estimate (log intensity, higher = more binding, comparable within an allelic series)
- AATTTCGG — higher, 9.51 upbm affinity estimate (log intensity, higher = more binding, comparable within an allelic series)
- TCCTAGGA — higher, 9.13 upbm affinity estimate (log intensity, higher = more binding, comparable within an allelic series)
- CTCGGCTC — lower, 9.06 upbm affinity estimate (log intensity, higher = more binding, comparable within an allelic series)
- AAATGGTC — higher, 9.65 upbm affinity estimate (log intensity, higher = more binding, comparable within an allelic series)
- GATGCCCC — higher, 9.11 upbm affinity estimate (log intensity, higher = more binding, comparable within an allelic series)
- CCGGCGCA — lower, 9.01 upbm affinity estimate (log intensity, higher = more binding, comparable within an allelic series)
- CGGTGTGC — lower, 9.02 upbm affinity estimate (log intensity, higher = more binding, comparable within an allelic series)
- AAGGGAGC — lower, 9.01 upbm affinity estimate (log intensity, higher = more binding, comparable within an allelic series)
- GAGAGGGC — lower, 8.82 upbm affinity estimate (log intensity, higher = more binding, comparable within an allelic series)
- AAGTACGA — higher, 9.65 upbm affinity estimate (log intensity, higher = more binding, comparable within an allelic series)
- AAGGGACC — lower, 9.07 upbm affinity estimate (log intensity, higher = more binding, comparable within an allelic series)
- AATGGCTA — higher, 9.56 upbm affinity estimate (log intensity, higher = more binding, comparable within an allelic series)
- CCGGAGCG — lower, 9.07 upbm affinity estimate (log intensity, higher = more binding, comparable within an allelic series)
- GCCGCCCA — lower, 8.98 upbm affinity estimate (log intensity, higher = more binding, comparable within an allelic series)
- GGCGGCAC — lower, 9.08 upbm affinity estimate (log intensity, higher = more binding, comparable within an allelic series)
- CTCCTCGC — lower, 9.02 upbm affinity estimate (log intensity, higher = more binding, comparable within an allelic series)
- AGTCGCCC — lower, 8.98 upbm affinity estimate (log intensity, higher = more binding, comparable within an allelic series)
- GCTGGCTA — the same, 9.09 upbm affinity estimate (log intensity, higher = more binding, comparable within an allelic series)

Each sequence was assayed against HOXB6 (Homo sapiens, UniProt P17509 132-218) (assay: PBM; 200 nM protein, PBS). Conditions: dsDNA, one strand shown.
Sequence of HOXB6 (Homo sapiens, UniProt P17509 132-218) (P17509 132-218): as the sequence (P17509 132-218 K202E) above, with E71K counted along it

Point of comparison: GGCTCGAC, binding signal 8.81 upbm affinity estimate (log intensity, higher = more binding, comparable within an allelic series). Against it:
- CGCACACC — higher, 9.11 upbm affinity estimate (log intensity, higher = more binding, comparable within an allelic series)
- CTGGTCCC — higher, 9.01 upbm affinity estimate (log intensity, higher = more binding, comparable within an allelic series)
- CTCCGAAG — higher, 9.02 upbm affinity estimate (log intensity, higher = more binding, comparable within an allelic series)
- CCGAGCGC — higher, 9.04 upbm affinity estimate (log intensity, higher = more binding, comparable within an allelic series)
- ACCGTTAA — higher, 10.6 upbm affinity estimate (log intensity, higher = more binding, comparable within an allelic series)
- CCACGGAC — higher, 9.02 upbm affinity estimate (log intensity, higher = more binding, comparable within an allelic series)
- CCCCGGTC — higher, 9.03 upbm affinity estimate (log intensity, higher = more binding, comparable within an allelic series)
- GGCAGCAC — higher, 9.12 upbm affinity estimate (log intensity, higher = more binding, comparable within an allelic series)
- CGCAGGAG — higher, 8.95 upbm affinity estimate (log intensity, higher = more binding, comparable within an allelic series)
- TAGAATGA — higher, 10.3 upbm affinity estimate (log intensity, higher = more binding, comparable within an allelic series)
- CCAGCGGA — higher, 8.93 upbm affinity estimate (log intensity, higher = more binding, comparable within an allelic series)
- CATTAGGC — higher, 10.4 upbm affinity estimate (log intensity, higher = more binding, comparable within an allelic series)
- ACTATTCA — higher, 10.2 upbm affinity estimate (log intensity, higher = more binding, comparable within an allelic series)
- AAATCGAC — higher, 10.1 upbm affinity estimate (log intensity, higher = more binding, comparable within an allelic series)
- TCTCATAA — higher, 10.4 upbm affinity estimate (log intensity, higher = more binding, comparable within an allelic series)
- CTGCCTGC — higher, 8.97 upbm affinity estimate (log intensity, higher = more binding, comparable within an allelic series)
- CCAGTCCC — higher, 8.95 upbm affinity estimate (log intensity, higher = more binding, comparable within an allelic series)
- GCGCTCCC — higher, 8.94 upbm affinity estimate (log intensity, higher = more binding, comparable within an allelic series)
- GCTTGCCC — higher, 9.1 upbm affinity estimate (log intensity, higher = more binding, comparable within an allelic series)
- GGGTCCGA — higher, 9.07 upbm affinity estimate (log intensity, higher = more binding, comparable within an allelic series)
- AATTTCGG — higher, 10.2 upbm affinity estimate (log intensity, higher = more binding, comparable within an allelic series)
- TCCTAGGA — higher, 9.16 upbm affinity estimate (log intensity, higher = more binding, comparable within an allelic series)
- CTCGGCTC — higher, 8.95 upbm affinity estimate (log intensity, higher = more binding, comparable within an allelic series)
- GGCGTGGA — higher, 9.03 upbm affinity estimate (log intensity, higher = more binding, comparable within an allelic series)
- AAATGGTC — higher, 10.6 upbm affinity estimate (log intensity, higher = more binding, comparable within an allelic series)
- GATGCCCC — higher, 8.96 upbm affinity estimate (log intensity, higher = more binding, comparable within an allelic series)
- CCGGCGCA — higher, 9.07 upbm affinity estimate (log intensity, higher = more binding, comparable within an allelic series)
- CGGTGTGC — higher, 8.92 upbm affinity estimate (log intensity, higher = more binding, comparable within an allelic series)
- AAGGGAGC — higher, 8.99 upbm affinity estimate (log intensity, higher = more binding, comparable within an allelic series)
- GAGAGGGC — lower, 8.79 upbm affinity estimate (log intensity, higher = more binding, comparable within an allelic series)
- AAGTACGA — higher, 10.3 upbm affinity estimate (log intensity, higher = more binding, comparable within an allelic series)
- AAGGGACC — higher, 8.97 upbm affinity estimate (log intensity, higher = more binding, comparable within an allelic series)
- AATGGCTA — higher, 10.8 upbm affinity estimate (log intensity, higher = more binding, comparable within an allelic series)
- CCGGAGCG — higher, 9.17 upbm affinity estimate (log intensity, higher = more binding, comparable within an allelic series)
- GCCGCCCA — higher, 8.99 upbm affinity estimate (log intensity, higher = more binding, comparable within an allelic series)
- GGCGGCAC — higher, 9.21 upbm affinity estimate (log intensity, higher = more binding, comparable within an allelic series)
- CTCCTCGC — higher, 9.05 upbm affinity estimate (log intensity, higher = more binding, comparable within an allelic series)
- AGTCGCCC — higher, 9.09 upbm affinity estimate (log intensity, higher = more binding, comparable within an allelic series)
- GCTGGCTA — higher, 9 upbm affinity estimate (log intensity, higher = more binding, comparable within an allelic series)
